Sampled rows, rich in hits. Any-hit rate of the full collection: about 1.2%.
KCNH2 WT inh: qHTS for Inhibitors of KCHN2 3.1: Wildtype qHTS; Voltage-gated inwardly rectifying potassium channel KCNH2 (Homo sapiens), Q12809; U2OS, BacMam KCNH2, thallium flux FluxOr; active compounds read low; activity change, % at 1.84 µM; 340,000 tested, 0.37% active; AID 720551, 2013;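 active = maximum activity change below -70%; inconclusive = maximum activity change between -70% and -50%; inactive = maximum activity change above -50%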; also: % is scaled to controls: 0 for no effect and ±100 for the full control effect
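U2OS cells transduced with wild-type KCNH2 virus are loaded with FluxOr dye for 45 min, and thallium flux is measured in kinetic reads before and after stimulation buffer. Rate constants are normalized to DMSO controls.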
TRPV1 ag: HTS Assay for Compounds that Act as Agonists of the Vanilloid Receptor 1 | TRPV1-expressing cells, Fluo-8 calcium influx, agonist mode | 320,000 tested, 0.19% active | Transient receptor potential cation channel subfamily V member 1 (Homo sapiens), Q8NER1 | activation, % at 8.33 µM; in the data active = activation above about 80%; inconclusive = between about 30% and that limit; also: 0% is about no effect
Target sequence (Q8NER1 whole entry, looked up): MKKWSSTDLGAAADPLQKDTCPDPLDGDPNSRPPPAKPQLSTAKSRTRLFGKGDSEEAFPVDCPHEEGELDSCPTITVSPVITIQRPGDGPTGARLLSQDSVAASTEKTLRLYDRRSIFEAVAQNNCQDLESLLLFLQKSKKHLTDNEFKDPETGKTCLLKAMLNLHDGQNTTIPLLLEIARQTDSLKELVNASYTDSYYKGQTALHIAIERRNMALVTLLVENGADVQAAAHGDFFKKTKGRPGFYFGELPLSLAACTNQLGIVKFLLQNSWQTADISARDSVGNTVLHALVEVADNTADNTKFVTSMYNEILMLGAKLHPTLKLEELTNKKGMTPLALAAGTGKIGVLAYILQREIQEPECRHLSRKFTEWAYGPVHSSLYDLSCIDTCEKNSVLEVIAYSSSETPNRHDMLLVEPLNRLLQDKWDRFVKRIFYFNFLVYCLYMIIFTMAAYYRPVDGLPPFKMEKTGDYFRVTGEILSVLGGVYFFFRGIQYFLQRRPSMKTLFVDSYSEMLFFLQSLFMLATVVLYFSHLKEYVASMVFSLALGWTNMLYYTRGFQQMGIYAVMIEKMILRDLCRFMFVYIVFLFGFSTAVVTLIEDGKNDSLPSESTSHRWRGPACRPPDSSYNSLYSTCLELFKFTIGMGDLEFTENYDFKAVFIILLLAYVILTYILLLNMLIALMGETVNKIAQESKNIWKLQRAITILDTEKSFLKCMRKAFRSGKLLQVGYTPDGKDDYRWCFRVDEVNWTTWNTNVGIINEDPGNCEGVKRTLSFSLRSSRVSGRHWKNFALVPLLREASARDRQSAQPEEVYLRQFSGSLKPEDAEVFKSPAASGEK
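Fluo-8 calcium influx in TRPV1-expressing cells, kinetic read (ex 480/em 520 nm). Compound added and read 3 min for agonist activity, followed by capsaicin at EC20 final and 2 min further read for enhancement.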
KCNH2 3.1 inh: qHTS for Inhibitors of KCHN2 3.1: Mutant qHTS | Potassium voltage-gated channel subfamily H member 2, brain isoform KCNH2 3.1 (human) | U2OS KCNH2 3.1, thallium flux FluxOr; active compounds read low | activity change, % (tested at about 1.8 µM) | 340,000 tested, 0.95% active | AID 720553, 2013;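 active = maximum activity change below -70%; inconclusive = maximum activity change from -70% to -50%; inactive = maximum activity change above -50%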;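 also: thallium influx rate constant from kinetic fluorescence after stimulation buffer; % is scaled to controls: 0 for no effect and ±100 for the full control effect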
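Channel expression came from 3.1 mutant virus (1.77 x 10^8 /mL) applied to suspended U2OS cells for 4 h. Flux was tracked with FluxOr dye plus Red40 quencher, and kinetic rate constants normalized to controls.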
TRPV1 potentiator: HTS Assay for Compounds that Act as Potentiators of the Vanilloid Receptor 1. TRPV1-expressing cells, Fluo-8 calcium influx, capsaicin EC20 potentiation. potentiation, % at 8.33 µM. 320,000 tested, 0.02% active; in the data active = potentiation above about 80%; inconclusive = between about 30% and that limit; also: 0% is about no effect
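Cells expressing TRPV1 were dye-loaded with Fluo-8 and read kinetically: 10 s baseline, 3 min after compound (agonist portion), then 2 min after EC20 capsaicin (allosteric enhancer portion). Calcium-bound dye fluorescence at 480/520 nm.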
* marks the source's active call; other numbers are inactive results; i = inactive; ? = inconclusive; nt = no result given.

SMILES	KCNH2 WT inh	TRPV1 ag	KCNH2 3.1 inh	TRPV1 potentiator
NS(=O)(=O)c1ccc(NC(=O)/C=C/c2cccs2)cc1	-4	?	-7	-20
CCOc1ccc(NC(=O)OCCN2CCN(CCc3ccccc3)C(C)C2)cc1 (stereo unspecified)	-3	nt	-96*	nt
CSc1nnc(-c2cnccn2)n1C	-15	-1	-97*	5
CCOCCCN(C(=O)CCC(=O)Nc1cc(C)on1)C(C(=O)NC(C)(C)C)c1ccccc1Cl (stereo unspecified)	9	7	0	13
Cc1cccc(Cc2nnc(CCC(=O)N(C)Cc3ccncc3C)o2)c1	5	-2	-2	-5
CC(=O)c1ccc(NC(=O)c2cc(Cl)sc2Cl)cc1	-9	29	-6	-27
Cc1c(C(=O)Nc2ccccc2)cnn1-c1ccccc1	-3	nt	0	nt
Cc1cccc(NC(=O)CN2C(=O)S/C(=C\c3cc(C)n(C)c3C)C2=O)c1	1	5	-22	-5
CC1CN(CC(O)COc2ccc(C#N)cc2)CCN1CC(O)COc1ccc(C#N)cc1 (stereo unspecified)	-118*	-1	-102*	1
CCc1ccc(NC(=O)c2sc3nc(C)nc(N4CCN(c5ccccn5)CC4)c3c2C)cc1	-9	2	?	2
O=C(CCC(=O)N1CCOc2ccc(Cl)cc21)NCCCN1CCC(Cc2ccccc2)CC1	-44	-1	-80*	-4
Cn1nc(NC(=O)C(F)(F)F)c2nccnc21	-3	nt	-5	nt
OC1(c2ccc(Cl)cc2)CCN(Cc2cn[nH]c2-c2ccccc2)CC1	?	5	-87*	5
CCOc1ccc(C(=O)Nc2ccccc2N2CCN(C(=O)c3ccccc3)CC2)cc1[N+](=O)[O-]	-92*	8	-104*	-1
CC(NC(=O)C(Cc1ccccc1)=NO)c1ccccc1 (stereo unspecified)	-9	nt	-9	nt
S=c1[nH]nc(-c2ccncc2)n1/N=C/c1ccccc1	2	-2	17	4
CC(C)C[C@H]1CNC(=S)N1CC1CCCN1C[C@H](Cc1ccc(O)cc1)N1C[C@H](Cc2ccccc2)N(CC2CCCCC2)C1=S (stereo partly specified)	7	nt	-13	nt
O=C1CSC(c2cccs2)N1c1ccccc1 (stereo unspecified)	-4	1	10	15
O=C(NCc1ccc(F)cc1)Nc1ccc(Cl)cc1	-3	80*	-4	-11
O=C(CCN1CCN(c2ccc([N+](=O)[O-])cc2)CC1)c1ccc(Cl)cc1	-77*	1	-113*	3
O=C(CC1CCCC1)N1CCCC(Nc2ccc(F)cc2)C1 (stereo unspecified)	-10	3	-96*	-5
Cc1ccc(Cn2c(=N)c(C(=O)NCC3CCCO3)cc3c(=O)n4ccccc4nc32)cc1 (stereo unspecified)	-16	?	-45	-3
CC(C)CN1CCC(=O)N([C@H](COc2ccccc2)c2ccccc2)CC1	-43	?	-100*	-13
CCN(CC)S(=O)(=O)c1ccc2c(c1)nc(CCC(=O)OCC(=O)Nc1cc(Cl)cc(Cl)c1)n2C	-3	-2	-83*	18
CCc1nnc(NC(=O)CN2CCC(O)(c3ccccc3OC)CC2)s1	-10	1	5	0
CCN1CCN(CCNC(=O)c2ccc3c(c2)N(Cc2ccc(F)cc2)C(=O)/C(=C/c2ccccc2)S3)CC1	-20	3	-88*	9
COc1ccccc1N1CCN(C(=O)CSc2nc3ccccc3o2)CC1	-4	28	-15	7
Cn1c2ccccc2c2ncn(Cc3ccc(F)cc3)c(=O)c21	-1	80*	4	-3
OC(CCN1CC2CCC(CC2)C1)(Cc1ccccc1)c1ccco1 (stereo unspecified)	17	nt	-1	nt
Fc1ccc(C(CCNCc2ccccn2)c2ccc(Cl)cc2)cc1 (stereo unspecified)	-89*	15	-91*	3

Screening results: PubChem BioAssay, National Center for Advancing Translational Sciences (NCATS)
